# Hits are enriched below; roughly 3.8% of the tested compounds scored in any of these assays.
# Pemphigus Ab inh – inhibitors of pemphigus antibody binding to human desmoglein-3 | binding (percent of control), % at 10 µM | AID 588358 | DSG3-coupled beads, scFv-anti-DSG3-GFP binding, flow cytometry; active compounds read low | 310,000 compounds, 0.48% hits;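 active means binding more than 3 SD below its plate's average and above zero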;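 further: hits lower antibody fragment binding to DSG3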
# PAFAH1B3 FP inh – PAFAH1B3 (human) inhibition. Q15102. recombinant PAFAH1B3, FP-rhodamine probe, fluorescence polarization. inhibition, % at 3.39 µM. 340,000 compounds, 0.28% hits. AID 492972;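 active means inhibition above the screen-wide average of all tested compounds plus 3 SD, cut at about 25% in these data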;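 further: 0% = enzyme with DMSO only and 100% = wells lacking PAFAH1B3 protein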
# Target sequence (Q15102 whole entry, looked up): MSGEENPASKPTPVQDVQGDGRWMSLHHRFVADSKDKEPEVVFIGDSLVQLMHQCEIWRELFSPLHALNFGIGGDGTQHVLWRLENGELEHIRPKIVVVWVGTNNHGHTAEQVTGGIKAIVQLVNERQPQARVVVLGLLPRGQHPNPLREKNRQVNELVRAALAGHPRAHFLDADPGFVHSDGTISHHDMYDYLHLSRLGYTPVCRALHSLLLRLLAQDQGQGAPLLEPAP
# M18AAP inhibitor – PfM18AAP enzyme inhibition; 290,000 compounds, 1.2% hits; recombinant PfM18AAP, H-Glu-NHMec fluorogenic cleavage; inhibition, % at 7.35 µM;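 active means inhibition above the campaign mean inhibition over all tested compounds plus 3 SD, cut at about 28% in these data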;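 further: 0% = plate median of test compound wells and 100% = 2 mM ZnCl2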
# pPAFAH FP inh – pPAFAH (human) enzyme inhibition | Q13093 | recombinant pPAFAH, FP-rhodamine probe fluorescence polarization | inhibition, % at 3.39 µM | 330,000 compounds, 1.5% hits;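 active means inhibition above the mean inhibition across the screen plus 3 SD, cut at about 25% in these data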;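 further: inhibitors block binding of the rhodamine activity-based probe so polarization drops; 0% = enzyme with DMSO and 100% = wells lacking pPAFAH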
# PAFAH2 FP inh – PAFAH2 (human) inhibition. Q99487. recombinant PAFAH2, FP-rhodamine activity probe, fluorescence polarization. inhibition, % at 3.39 µM. 340,000 compounds, 0.99% hits. AID 492956;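 active means inhibition above the mean over all tested compounds plus 3 SD, cut at about 30% in these data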;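 further: inhibitors block probe labeling of enzyme so polarization drops; 0% = enzyme with DMSO and 100% = wells lacking PAFAH2 protein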
# PAFAH1B2 FP inh – inhibitors of human PAFAH1B2. recombinant PAFAH1B2, FP-rhodamine activity probe, fluorescence polarization. 340,000 compounds, 1.2% hits. inhibition, % at 3.39 µM. AID 492953;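 active means inhibition above the mean of all tested compounds plus 3 SD, cut at about 24% in these data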;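 further: 0% = enzyme with DMSO and 100% = wells lacking PAFAH1B2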
# Target sequence (P68402 whole entry, looked up): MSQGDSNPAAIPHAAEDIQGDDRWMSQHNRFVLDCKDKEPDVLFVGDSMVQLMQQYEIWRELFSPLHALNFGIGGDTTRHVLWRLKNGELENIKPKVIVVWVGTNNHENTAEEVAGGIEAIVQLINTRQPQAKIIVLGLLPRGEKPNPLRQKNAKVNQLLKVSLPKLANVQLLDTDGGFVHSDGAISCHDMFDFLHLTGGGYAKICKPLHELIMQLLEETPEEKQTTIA
# Numbers without * were called inactive; ? = inconclusive; / = not tested or not shown.
SMILES,Pemphigus Ab inh,PAFAH1B3 FP inh,M18AAP inhibitor,pPAFAH FP inh,PAFAH2 FP inh,PAFAH1B2 FP inh
O=C(CSc1ccc(F)cc1)NCCSc1ccccc1,105,12,1,6,4,28*
CCCCCCCCCCNC(=O)CCn1[nH]c(=O)c2ccccc2c1=O,/,8,-2,30*,22,61*
Cc1c(Cl)cnc(NC(=O)COC(=O)C2CC3CCCC(C2)C3=O)c1Cl (centres undefined),100,0,/,6,22,0
COC(=O)c1sc(-c2ccc(C(C)(C)C)cc2)cc1NC(=O)CCC(=O)O,103,/,0,26*,/,/
CCOC(=O)c1cc(C)sc1NC(=O)CN1CCN(C(=O)C2CCCO2)CC1 (centres undefined),121,-1,2,27*,-4,3
Cc1[nH]c2ccccc2c1C1=CC(=O)C=CC1=O,65*,12,/,/,13,2
CC(=O)c1sc(NC(=O)C2(F)C(F)(F)C(F)(F)C(F)(F)C(F)(F)C2(F)F)nc1C,113,4,0,1,28,39*
CCOc1ccc(N=C/C=C/c2ccccc2)c(O)c1,98,2,27,32*,0,0
N#Cc1cccc(S(=O)(=O)NNC(=O)C23CC4CC(CC(C4)C2)C3)c1,96,9,/,5,3,26*
O=C(CCc1c[nH]c2ccccc12)NCCc1ccccc1,121,0,-5,4,1,-1
CC(/C=N/n1c(-c2ccc(Cl)cc2)n[nH]c1=S)=C\c1ccco1,102,9,15,24,12,4
NC(=O)C1CCN(c2nc(-c3ccc(Br)cc3)cs2)CC1,58*,-1,6,4,9,-1
COc1cc(S(=O)(=O)N2CCN(C(=O)c3cccs3)CC2)ccc1NC(C)=O,105,/,/,/,/,/
Cc1ccc(/C=N/OC(=O)c2nn(C)cc2Cl)cc1,99,2,-4,0,13,28*
O=C(O)CCCC(=O)N1CCN(c2nc(-c3ccccc3Cl)c3cc(Br)ccc3n2)CC1,91,-2,-4,28*,0,1
CCCCn1c(O)c(/C=C/C=C/C=Nc2ccccc2)sc1=S,93,-11,12,30*,2,-9
Cc1cc(C)cc(N(CC(=O)NCCSCc2ccccc2)S(C)(=O)=O)c1,101,-2,-15,31*,8,6
Cc1cc(C)cc(N=Cc2ccc([N+](=O)[O-])s2)c1,107,21,-1,4,15,5
CCOc1ccc(-n2nc3ccc(NC(=O)c4ccc5c(c4)OCCO5)cc3n2)cc1,5.0*,-14,-16,0,-6,-6
COC(=O)CNc1nc(Cl)nc(Nc2ccc(Cl)cc2)n1,76*,-15,-2,0,-28,-12
CC1CCCCN1S(=O)(=O)c1cnc(Cl)c(Br)c1 (centres undefined),93,-4,0,4,-5,0
CC(C)Cc1csc(NC(=O)c2ccc(Cl)cc2)c1C(=O)O,100,5,-8,11,42*,5
CCOc1ccc(NS(=O)(=O)c2ccc(C(=O)N3CCCC3)cc2)cc1,109,4,/,25*,-5,1
O=C(COC(=O)c1cccc(S(=O)(=O)N2CCCC2)c1)Nc1cccc(Br)c1,103,/,/,/,/,/
O=C(O)CC/C(=N\Nc1ccccc1[N+](=O)[O-])c1cccs1,100,9,0,12,3,1
SMILES,Pemphigus Ab inh,PAFAH1B3 FP inh,M18AAP inhibitor,pPAFAH FP inh,PAFAH2 FP inh,PAFAH1B2 FP inh
CC1CCCN(C(=O)COC(=O)c2cc(Br)ccc2O)C1 (centres undefined),98,0,/,0,-7,7
O=C(Nc1ccc(Cl)c(Cl)c1)c1ccc(Cn2c(=O)[nH]c3ccsc3c2=O)cc1,66*,-50,-2,-29,-45,-25
O=C(CSc1nc(-c2ccc(F)cc2)cs1)NCC1CCCO1 (centres undefined),94,5,/,2,8,6
Nc1cccc(C(=O)O)c1,106,11,-1,0,-7,-1
N#Cc1ccc(S(=O)(=O)N2CCN(C(=O)c3cn(-c4ccccc4)nc3-c3cccnc3)CC2)cc1,?,7,/,/,2,4
O=C(NCCCNc1ccc(C(F)(F)F)cc1[N+](=O)[O-])c1ccc(Cl)cc1,83,6,1,10,-2,29*
CSc1nc(Cc2ccccc2)cc(=O)[nH]1,61*,7,-13,-1,8,5
O=C(NCCCO)C(=O)NCCc1ccc(Cl)cc1,110,6,-7,2,1,28*
Cc1ccc(S(=O)(=O)Nc2ccccc2)cc1[N+](=O)[O-],120,3,/,/,5,8
CCOC(=O)c1c2c(n(-c3ccc(OC)cc3)c1C)C(=O)C(=O)c1ccccc1-2,/,77*,/,/,56*,31*
Cc1cc(C)c(C)c(S(=O)(=O)N2CCC(C(=O)Nc3ccccc3N3CCOCC3)CC2)c1C,1.0*,10,-2,-11,-3,4
CC1=C(C(=O)N(C)C)CC(CC(=O)NCCCN(C)C)C(=O)N1Cc1ccccc1 (centres undefined),111,/,/,/,/,/
O=C(CCNC(=O)C1CCN(S(=O)(=O)c2ccc(F)cc2)CC1)NCc1ccccn1,109,/,/,/,/,/
Cc1c(CC(=O)N2C[C@H]3C[C@@H](C2)c2cccc(=O)n2C3)c(=O)oc2cc3occ(C(C)(C)C)c3cc12,102,6,1,11,5,-5
CC(=O)c1c2c3c(c(Br)ccc3n(C)c1=O)C(=O)c1ccccc1-2,100,14,3,29*,-4,3
O=C(CN1CCN(S(=O)(=O)c2ccc(F)cc2)CC1)Nc1ccc(Cl)cn1,112,12,1,3,1,7
CCN(C(=O)CSc1ccccn1)C1CCCCC1,/,2,/,1,2,11
COc1ccccc1NS(=O)(=O)c1ccc(N/N=C/C=C/c2ccccc2[N+](=O)[O-])c([N+](=O)[O-])c1,88,-1,10,2,-2,-8
COC1=CC(=O)c2c(ccc3ncnc(N)c23)C1=O,87,69*,/,/,48*,22
CCOC(=O)CC(=O)NC(CC(=O)OC)c1ccc(Br)cc1 (centres undefined),113,3,1,-2,9,2

# Assay outcomes (PubChem)
